An excerpt weighted towards active compounds, which were near 21% of everything screened.
Shiga toxin inh: A qHTS for Small Molecule Inhibitors of Shiga Toxin | Vero cells, Shiga toxin protein synthesis inhibition reporter | inhibition, % at 38.7 µM | hit rate 9.2% among 290,000 | AID 2315, 2010; in the data active = inhibition mostly above about 28%, no sharp cut-off; inactive = mostly below about 43%; note: 0% is about no effect
Pf growth 48h: Primary qHTS for delayed death inhibitors of the malarial parasite plastid, 48 hour incubation. Potency, µM (titrated, usually from 28.7 µM), for inactives: at the highest dose activity change, negative = inhibition, most hits filed as inhibitors. AID 504832, 2011. hit rate 5.9% among 310,000. P. falciparum luciferase growth in erythrocytes, 48 h; note: potency is the fitted concentration of half-maximal effect; % is set by controls: 0 for no effect and ±100 for the full control effect
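Here the parasites carry a stable luciferase gene and grow inside erythrocytes in Albumax-based RPMI medium with compound for one erythrocytic cycle. Activity is scored as loss of luminescent signal.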
Pf growth 96h: Primary qHTS for delayed death inhibitors of the malarial parasite plastid, 96 hour incubation; hit rate 6.9% among 320,000; Potency, µM (doses to about 28.7 µM), for the others: at the highest dose activity change, negative = inhibition, usual class: inhibitors; P. falciparum luciferase reporter growth, 96 h; note: potency is the fitted concentration of half-maximal effect; % is set by controls: 0 for no effect and ±100 for the full control effect
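Plates of compound plus infected erythrocytes (2% hematocrit, 0.05% parasitemia final) incubate 96 hours, 37 C, 5% CO2. Detection reagent added; reduced luminescence from the parasites' luciferase reporter flags inhibition.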
NS1 inh: qHTS Assay for Inhibitors of Influenza NS1 Protein Function; Potency, µM (doses to about 46.1 µM), inactives show at the highest dose activity, positive = more growth; hit rate 0.4% among 270,000; calls by dose curve; note: potency is the fitted concentration of half-maximal effect; actives are rising curves; nearly all actives have a fitted effect of over 50% in size
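A cell-based growth assay was used: compounds that relieve NS1-induced slow growth of budding yeast raise OD600. Assay medium was yeast nitrogen base with ammonium sulphate and -URA supplement, pH 6.0, with 2% galactose.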
Cycloheximide cs: Cycloheximide Counterscreen for Small Molecule Inhibitors of Shiga Toxin. cell reporter, cycloheximide protein synthesis inhibition counterscreen. hit rate 12% among 300,000. max response, %; in the data active = max response mostly above about 13%, no sharp cut-off; inactive = mostly below about 14%; note: read at 38.3 µM for the half of the compounds with a filed dose; 0% is about no effect
An asterisk follows results filed as active; ! = not active in a repeat; [ ] = another dose, or the depositor's remark. Unless noted, calls come from the whole dose curve; as a rule, active = well fitted inhibition curve with a large enough effect; inconclusive = small, poorly fitted or top-dose-only effect, or another doubt; inactive = no such curve, though single readings can be large or run the other way.

For Cc1cccc(NC(=O)c2cc(-c3ccco3)nc3ccccc23)n1 the results were Shiga toxin inh 94.8*, Pf growth 48h -15.9%, Pf growth 96h 20.1%, NS1 inh -1.1% and Cycloheximide cs 16.4*.
COc1cc(/C=C/c2nnc3c4ccccc4ncn23)cc(OC)c1OC was read as Shiga toxin inh 13.9, Pf growth 48h 9.28µM*, Pf growth 96h inconclusive, NS1 inh -0.2% and Cycloheximide cs 13.5*.
`O=C1CCC2(CC1)NC(=O)N(c1ccccc1)N2` gave Shiga toxin inh -13.4, Pf growth 48h -16.2%, Pf growth 96h -8.2% and Cycloheximide cs 1.5.
CCc1nc2c(c(=O)[nH]1)C(CC)(CC)Cc1ccccc1-2 was read as Shiga toxin inh -9.7, Pf growth 48h 0.0%, Pf growth 96h -4.2%, NS1 inh 3.6% and Cycloheximide cs -3.2.
Cc1c(C(=O)/C=C/N(C)C)nnn1-c1ccc(F)c(Cl)c1 was read as Shiga toxin inh 75.9*, Pf growth 48h 46.5%, Pf growth 96h 32.4%, NS1 inh -5.5% and Cycloheximide cs 32.8*.
Screening CC(C)=CCN1CCN(Cc2cccn2-c2ncccn2)CC1CCO (centres undefined) returned Shiga toxin inh -7.5, Pf growth 48h 4.9%, Pf growth 96h 1.1%, NS1 inh 0.9% and Cycloheximide cs -3.3.
Screening Cc1ccccc1NC(=O)OCc1ccccc1 returned Shiga toxin inh 59.3*, Pf growth 48h 32.6%, Pf growth 96h inconclusive, NS1 inh -9.7% and Cycloheximide cs 27.8*.
Screening O=C(Nc1ccc(F)cc1)Nc1ccccc1F returned Shiga toxin inh 108.6*, Pf growth 48h 119.7%, Pf growth 96h 0.6%, NS1 inh -34.2% and Cycloheximide cs 65.2*.
Screening CN1[C@@H](CC(=O)c2ccccc2)CCC[C@H]1C[C@H](O)c1ccccc1 returned Shiga toxin inh -14.9, Pf growth 48h 13.5µM*, Pf growth 96h 16.9µM*!, NS1 inh -0.5% and Cycloheximide cs -4.6.
For CN(CC(=O)Nc1cccc(F)c1)C(=O)CCc1nc2sc3c(c2c(=O)[nH]1)CCCC3 the results were Pf growth 48h -9.8% and Pf growth 96h -20.8%.
`CCC1C(=O)CC(c2ccco2)NC1c1ccco1` (centres undefined) gave Shiga toxin inh 32.3, Pf growth 48h -16.8%, Pf growth 96h -4.5%, NS1 inh 1.7% and Cycloheximide cs 2.6.
For CC1N(C)c2cc(NC(=O)c3ccco3)c(P(=O)(Nc3ccc([N+](=O)[O-])cc3)N3CCOCC3)cc2C1(C)C (centres undefined) the results were Shiga toxin inh 56.0*, Pf growth 48h 5.86µM*, Pf growth 96h 9.28µM*, NS1 inh 6.3% and Cycloheximide cs 24.4.
Screening CCOc1cc(CNc2ccc3cn[nH]c3c2)ccc1OC returned Shiga toxin inh 17.9, Pf growth 96h 13.1µM*, NS1 inh 25.7% and Cycloheximide cs 2.1.
Screening CSCCC(NS(=O)(=O)c1ccc(C)cc1)C(=O)NC1CCCCCC1 (centres undefined) returned Pf growth 48h 9.28µM* and Pf growth 96h inconclusive.
Screening CCOC(=O)C1(CCOc2ccccc2)CCN(Cc2ccc(C(=O)OC)cc2)CC1 returned Shiga toxin inh -12.1, Pf growth 48h inconclusive, Pf growth 96h inconclusive, NS1 inh 0.7% and Cycloheximide cs -2.6.
Cn1c2ccccc2c(=O)c2cc(C#CC3(O)CCCCC3)ccc21 was read as Shiga toxin inh 55.9*, Pf growth 48h 93.8%, Pf growth 96h 124.4%, NS1 inh 7.0% and Cycloheximide cs 26.6*.
`O=C(CC1C(=O)NCCN1Cc1ccc(-c2ccccc2)cc1)NCCCn1cccn1` (centres undefined) gave Shiga toxin inh -14.8, Pf growth 48h -8.1%, Pf growth 96h -7.6%, NS1 inh -2.2% and Cycloheximide cs -2.7.
Screening CC(C(=O)NC1CCCc2ccccc21)N1C(=O)C2CCCCC2C1=O (centres undefined) returned Pf growth 48h -1.9% and Pf growth 96h -3.7%.
`O=C(Nc1ccc(F)cc1)c1c(Cl)nc2ccccn12` gave Shiga toxin inh 73.3*, Pf growth 48h 169.4%, Pf growth 96h 37.1%, NS1 inh -3.8% and Cycloheximide cs 31.2*.
Screening Cc1nc2ncnn2c(N2CCCC(C(=O)Nc3ccccc3Br)C2)c1C (centres undefined) returned Shiga toxin inh -8.2, Pf growth 48h -28.2%, Pf growth 96h inconclusive and Cycloheximide cs 7.0.
For COc1ccc(OC)c(CNC(=O)CCS(=O)(=O)c2ccc3c(c2)oc(=O)n3C)c1 the results were Shiga toxin inh -5.3, Pf growth 48h inconclusive, Pf growth 96h inconclusive, NS1 inh -4.5% and Cycloheximide cs 7.1.
For CCOc1ccc(CN2CCNC(=O)C2CC(=O)NCCc2ccccn2)cc1 (centres undefined) the results were Shiga toxin inh 0.9, Pf growth 48h 10.6%, Pf growth 96h 30.7%, NS1 inh 1.3% and Cycloheximide cs 1.7.
O=C(N/N=C/c1cccc(F)c1)c1cc(-c2ccco2)nc2ccccc12 was read as Shiga toxin inh 86.3*, Pf growth 48h 59.1%, Pf growth 96h 140.8%, NS1 inh -0.6% and Cycloheximide cs 70.9*.
For Cc1cccc(C(=O)NCC(=O)NC(C)c2ccc(-n3ccnc3)cc2)c1 (centres undefined) the results were Pf growth 48h 9.4% and Pf growth 96h 4.8%.
Screening O=C(N/N=C/c1ccccn1)c1cc(-c2ccccc2)nc2ccccc12 returned Shiga toxin inh 26.4, Pf growth 48h inconclusive, Pf growth 96h 13.1µM*, NS1 inh inconclusive and Cycloheximide cs 7.1.
For CCOc1ccc(CN2CCNC(=O)C2CC(=O)NCc2ccccn2)cc1 (centres undefined) the results were Shiga toxin inh 7.1, Pf growth 48h inconclusive, Pf growth 96h -12.4%, NS1 inh 2.2% and Cycloheximide cs 36.5*.
Cc1cccc(C2c3[nH]c4ccccc4c3CCN2C(=O)c2cc(CC(C)C)[nH]c(=O)n2)n1 (centres undefined) was read as Shiga toxin inh 14.6, Pf growth 48h inconclusive, Pf growth 96h inconclusive, NS1 inh -9.7% and Cycloheximide cs -2.3.
`Cn1cc(CN2CCC(Oc3ccc(C(=O)N4CCCCC4)cc3)CC2)cn1` gave Shiga toxin inh -13.4, Pf growth 48h -8.2%, Pf growth 96h 4.8%, NS1 inh 7.5% and Cycloheximide cs -2.0.
For CSc1sc(C(=O)O)c(C)c1C(C)=O the results were Shiga toxin inh 27.1, Pf growth 96h 14.0%, NS1 inh 6.7% and Cycloheximide cs 5.5.
CCn1cc(C(=O)NN)c(=O)c2cc(F)c(N3CCOCC3)cc21 was read as Shiga toxin inh 3.3, Pf growth 48h inconclusive, Pf growth 96h 11.7µM*, NS1 inh 14.3% and Cycloheximide cs -8.2.
Screening COC(=O)c1c(CSc2cccc(C)c2)noc1C(=O)NCc1ccco1 returned Shiga toxin inh 23.3, Pf growth 48h 2.62µM*, Pf growth 96h 48.1%, NS1 inh -8.1% and Cycloheximide cs 21.5*.
